Key:
Assay in all cases: PBM binding z-score (relative to random genomic background probes); higher = stronger binding; sequences stand for … in GC…GCGATTGACAGCGTAGAATGAAGG
[1] = test system: RARb homodimer (NR concentration 270 nM)
Outline: (§1)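 Random background probes are the reference for binding z-scores. These scores derive from regression-normalized fluorescence on custom Agilent 4×180K protein-binding microarrays incubated 1 h with ligand-free nuclear receptor dimers. Binding was detected with antibodies against each partner (one per run).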

[2] = test system: RARg:RXRa (NR concentration 270 nM, RXRa partner concentration 90 nM)
Outline: as §1

[3] = test system: RARg homodimer (NR concentration 270 nM)
Outline: as §1

[4] = test system: RXRa DBDmut IVT, anti-RXR (DBD mutation: RXRa K156A/R161A, NR concentration 90 nM)
Outline: as §1

[5] = test system: RXRa homodimer (NR concentration 180 nM)
Outline: as §1

[6] = test system: THRa:RXRa (NR concentration 90 nM, RXRa partner concentration 90 nM)
Outline: as §1

[7] = test system: THRa homodimer (NR concentration 90 nM)
Outline: as §1

[8] = test system: VDR homodimer (NR concentration 270 nM)
Outline: as §1

AATACAGGGTCACTAGGCCACAGTAGGTACGAAT
PBM binding z-score [1]: 3.36 | PBM binding z-score [2]: 5.36 | PBM binding z-score [3]: 4.87 | PBM binding z-score [4]: 2.86 | PBM binding z-score [5]: 5.56 | PBM binding z-score [6]: 3.38 | PBM binding z-score [7]: 1.32 | PBM binding z-score [8]: 2.95

CCTAGTTGGTCAGGAGATCACACACCGGATATGA
PBM binding z-score [1]: 0.781 | PBM binding z-score [2]: 0.628 | PBM binding z-score [3]: 1.01 | PBM binding z-score [4]: 0.108 | PBM binding z-score [5]: 0.347 | PBM binding z-score [6]: -0.184 | PBM binding z-score [7]: 0.385 | PBM binding z-score [8]: 0.435

ATCGAAAGGTTGTGAGGTGAGTATACAGAAAGGC
PBM binding z-score [1]: 1.22 | PBM binding z-score [2]: 1.14 | PBM binding z-score [3]: 1.19 | PBM binding z-score [4]: -0.0955 | PBM binding z-score [5]: 1.24 | PBM binding z-score [6]: 2.23 | PBM binding z-score [7]: 1.49 | PBM binding z-score [8]: 0.162

ATATGTAGGTTAAGGGTCATTCTGGTTGGTTCGC
PBM binding z-score [1]: 3.64 | PBM binding z-score [2]: 4.65 | PBM binding z-score [3]: 3.2 | PBM binding z-score [4]: 2.17 | PBM binding z-score [5]: 6.03 | PBM binding z-score [6]: 3.23 | PBM binding z-score [7]: 1.75 | PBM binding z-score [8]: 4.43

ATATGTAGGTTAGCTGTGGTCATTCAGACTAGGC
PBM binding z-score [1]: 1.13 | PBM binding z-score [2]: 0.752 | PBM binding z-score [3]: 0.985 | PBM binding z-score [4]: 0.139 | PBM binding z-score [5]: 0.643 | PBM binding z-score [6]: 3.29 | PBM binding z-score [7]: -0.0944 | PBM binding z-score [8]: 0.494

CATACAGGGTCAGCTAGGCCTGAGTAGGGACGGC
PBM binding z-score [1]: 2.93 | PBM binding z-score [2]: 4.26 | PBM binding z-score [3]: 4.49 | PBM binding z-score [4]: 1.02 | PBM binding z-score [5]: 4.15 | PBM binding z-score [6]: 2.71 | PBM binding z-score [7]: 0.977 | PBM binding z-score [8]: 0.628

CATACTGGGCCAAAGGTCATTGATTCCAATGCTC
PBM binding z-score [1]: 4.79 | PBM binding z-score [2]: 5.89 | PBM binding z-score [3]: 5.04 | PBM binding z-score [4]: 1.73 | PBM binding z-score [5]: 6.78 | PBM binding z-score [6]: 3.47 | PBM binding z-score [7]: 1.03 | PBM binding z-score [8]: 2.42
